The results in this text go back to PubChem BioAssay (NCATS).

Records with an inconclusive call do not appear. The source made the active and inactive calls. The call rests on the fitted dose curve; in most records, active means well fitted curve in the direction sought with a large enough effect; inconclusive means small, poorly fitted or top-dose-only effect, or another doubt; inactive means no such curve, though single readings can be large or run the other way.

Chain of Protein phosphatase 1D (Homo sapiens) (O15297 whole entry, looked up): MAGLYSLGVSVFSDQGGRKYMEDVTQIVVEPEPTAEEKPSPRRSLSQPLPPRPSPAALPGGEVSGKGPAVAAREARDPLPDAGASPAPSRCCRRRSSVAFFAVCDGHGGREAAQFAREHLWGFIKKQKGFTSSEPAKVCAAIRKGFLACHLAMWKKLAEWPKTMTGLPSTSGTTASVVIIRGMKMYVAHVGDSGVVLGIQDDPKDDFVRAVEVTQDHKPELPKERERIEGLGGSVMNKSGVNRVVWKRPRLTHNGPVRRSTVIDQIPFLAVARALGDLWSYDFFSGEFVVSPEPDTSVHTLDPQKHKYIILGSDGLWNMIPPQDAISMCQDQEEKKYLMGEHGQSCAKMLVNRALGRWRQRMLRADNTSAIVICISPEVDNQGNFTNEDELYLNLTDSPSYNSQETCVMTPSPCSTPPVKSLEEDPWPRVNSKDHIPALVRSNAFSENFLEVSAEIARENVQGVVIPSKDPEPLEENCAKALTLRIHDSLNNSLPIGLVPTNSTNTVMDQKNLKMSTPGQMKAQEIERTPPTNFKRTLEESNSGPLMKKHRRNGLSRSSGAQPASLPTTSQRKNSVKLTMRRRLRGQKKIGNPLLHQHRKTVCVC

In the test the target is Protein phosphatase 1D (Homo sapiens) (UniProt O15297). Briefly: Rhodamine-PBP qHTS Assay for Modulators of WT P53-Induced Phosphatase 1 (WIP1) (AID 1347425). The conditions noted are these: recombinant WIP1, Rhodamine-PBP phosphate fluorescence, real-time; series mostly up to 57.5 µM. From the text:
Assay Provider (PI): Nathan Coussens Ph.D.
National Center for Advancing Translational Sciences (NCATS), Rockville, MD
National Institute of Health (NIH), Bethesda, Maryland
WT P53-Induced Phosphatase 1 (WIP1) is a member of the magnesium-dependent serine/threonine protein phosphatase (PPM) family and is induced by P53 in response to DNA damage. In several human cancers, the WIP1 protein is overexpressed, which is generally associated with a worse prognosis. Although WIP1 is an attractive therapeutic target, no potent, selective, and bioactive small-molecule modulator with favorable pharmacokinetics has been reported. Phosphatase enzymes are among the most challenging targets for small molecules because of the difficulty of achieving both modulator selectivity and bioavailability. Another major obstacle has been the availability of robust and physiologically relevant phosphatase assays that are suitable for high-throughput screening.
Here, we describe two orthogonal biochemical WIP1 activity assays that utilize phosphopeptides from native WIP1 substrates. We optimized a RapidFire MS assay to quantify the enzymatically dephosphorylated peptide reaction product in a 384-well format. Additionally, a redshifted Rhodamine-PBP fluorescence assay was optimized in a 1,536-well format to enable real-time WIP1 activity measurements through the detection of the orthogonal reaction product, Pi. We validated these two optimized assays by quantitative high-throughput screening against the National Center for Advancing Translational Sciences (NCATS) Pharmaceutical Collection and used secondary assays to confirm and evaluate inhibitors identified in the primary screen.
SEQUENCE No. (e.g., 1, 2, 3, etc.); […] (e.g., Cells, Incubation, Reagent, etc.); VALUE; DESCRIPTION
1; Reagent; 3 uL; WIP1 (6.7 nM), Rh-PBP (13.3 uM), columns 1-48
3; Library Compounds; 23 nL; NCATS Pharmaceutical Collection, column 5-48
4; Control Compounds; DMSO in column 2, GSK2830371 (57.5 uM, final) in 3-fold serial dilutions in column 3, GSK2830371 (1.15 uM, final) in column 4
5; Time; 1 hr; incubation
6; Detection; fluorescence (f0); ViewLux, excitation filter = 525 nm, emission filter = 598 nm
7; Reagent; 1 uL; VEPP-pS-QETFS (40 uM), columns 2-48
8; Detection; fluorescence (f1); ViewLux, excitation filter = 525 nm, emission filter = 598 nm
NOTES (numbers refer to sequence above)
1 & 2; Black medium binding Greiner 1536-well plates (# 789176-F); assay buffer: 50 mM Tris-HCl pH 7.5, 30 mM MgCl2, 1mM TCEP, 0.1 mM EGTA, 75 ug/mL BSA; dispensed with a BioRaptr liquid handler (Beckman Coulter).
3 & 4; Kalypsys pintool (equipped with 1536 pinhead, Wako USA) transfer. Tip wash sequence: DMSO, methanol, 3 sec vacuum dry.
5; Room temperature incubation.
7; VEPPL-pS-QETFS in assay buffer dispensed with a BioRaptr; final reaction conditions: 5 nM WIP1, 10 uM VEPPL-pS-QETFS, 10 uM Rh-PBP, 50 mM Tris-HCl pH 7.5, 30 mM MgCl2, 1 mM TCEP, 0.1 mM EGTA, 75 ug/mL BSA.
8; Measurement taken at 1 min intervals for 11 min. Delta readout = f1 - f0.
For orientation: qHTS replaces the single test concentration by a dilution series.
As to `N#CC1(c2ccc(F)cc2)CCC(=O)CC1`, the outcome was inactive.

With `CCC1(c2cnc[nH]2)Cc2ccccc2C1`, the outcome was inactive. The same measure for `NCC(=O)O`: “inactive”; for `COc1cc(C(=O)OC(COCCC(C)C)CN2CCOCC2)cc(OC)c1OC` (stereo not given): “inactive”.

For `O=C(NN1CCCC1)NS(=O)(=O)c1ccc(Cl)cc1`, the outcome was inactive. For `CC(=O)N1CCN(c2ccc(O)cc2)CC1`, the outcome was inactive.

Take `O=C1CC[C@H](C(=O)N2CCCCC2)N1`: the outcome was inactive.

In the case of `COc1cc(OC)nc(O[C@H](C(=O)O)C(OC)(c2ccccc2)c2ccccc2)n1`, the result was inactive. With `COCCc1ccc(OCC2CO2)cc1` (stereo not given), the outcome was inactive.

In the case of `Nc1ccc(C(=O)OCC(O)CO)cc1` (stereo not given), the result was inactive. For the compound `OCCCc1ccccc1`, the outcome was inactive. As for `N#CSCC(=O)O`, the entry is “inactive”. As for `Cc1c(N)cccc1C(F)(F)F`, the entry is “inactive”. The same measure for `O=C(O)[C@H](O)[C@@H](O)[C@H](O[C@@H]1O[C@H](CO)[C@H](O)[C@H](O)[C@H]1O)[C@H](O)CO`: “inactive”; for `CC(=O)c1cc2ccccc2s1`: “inactive”. With `COc1ccc2c(c1)CCCC2=O`, the result was inactive.

With `CCCC(=O)O[C@]1(C(=O)COC(=O)CC)CC[C@H]2[C@@H]3CCC4=CC(=O)CC[C@]4(C)[C@H]3[C@@H](O)C[C@@]21C`, the result was inactive. As for `N#Cc1cc(NC(=O)C(=O)O)c(Cl)c(NC(=O)C(=O)O)c1`, the entry is “inactive”. The same measure for `CCOC(=O)Oc1ccc(CCNC(=O)[C@H](CCSC)NC(C)=O)cc1OC(=O)OCC`: “inactive”; for `O=c1[nH]c2ccccc2c(=O)n1CCCl`: “inactive”. As for `COc1cc2c(cc1OC)CN(C(=O)[C@H](C)N[C@@H](CCc1ccccc1)C(=O)O)[C@H](C(=O)O)C2`, the entry is “inactive”; as for `COCCc1ccccn1`, “inactive”; as for `C/C=C(/C(=C/C)c1ccc(OC(C)=O)cc1)c1ccc(OC(C)=O)cc1`, “inactive”.

Consider `CC(C)Cc1ccc(C(C)C(=O)OCc2ccccn2)cc1` (stereo not given), for which the outcome was inactive. As for `C[C@H]1C[C@H]2[C@@H]3CCC4=CC(=O)C=C[C@]4(C)[C@H]3C(=O)C[C@]2(C)[C@@]1(O)C(=O)CO`, the entry is “inactive”; as for `NC(=O)C1(N2CCCCC2)CCN(CCCN2c3ccccc3CCc3ccc(Cl)cc32)CC1`, “inactive”. Turning to `CCC1=C[C@@H]2CN(C1)Cc1c([nH]c3ccccc13)[C@@](C(=O)OC)(c1cc3c(cc1OC)N(C)[C@H]1[C@@](O)(C(=O)OC)[C@H](OC(C)=O)[C@]4(CC)C=CCN5CC[C@]31[C@@H]54)C2`, the result was inactive. The same measure for `CCCc1c2oc(C(=O)O)cc(=O)c2cc2c(=O)cc(C(=O)O)n(CC)c12`: “inactive”; for `CCC(CN)=C(c1ccccc1)c1ccccc1`: “inactive”; for `O=C(O)c1cn(C2CC2)c2cc(Cl)c(F)cc2c1=O`: “inactive”. Consider `Nc1c2ccccc2nc2ccccc12`, for which the outcome was inactive. For `COc1ccc([C@@H]2Sc3ccccc3NC(=O)[C@@H]2O)cc1`, the outcome was inactive. Consider `C=CCNc1nc(NCC=C)nc(N2CCN(C(c3ccc(F)cc3)c3ccc(F)cc3)CC2)n1`, for which the result was inactive.

Consider `CCC(=O)O[C@]1(C(=O)COC)[C@@H](C)C[C@H]2[C@@H]3CCC4=CC(=O)C=C[C@]4(C)C3(F)[C@@H](O)C[C@@]21C` (stereo not given in full), for which the result was inactive. As for `CC(C)(Oc1ccc(Cl)cc1)C(=O)OCCCOC(=O)C(C)(C)Oc1ccc(Cl)cc1`, the entry is “inactive”. In the case of `COC(=O)CCCCC(CCSS/C(CCO)=C(\C)N(C=O)Cc1cnc(C)nc1N)SC(C)=O` (stereo not given), the outcome was inactive. On to `CCCCCCCCCCCC[N+](C)(C)Cc1ccccc1`, for which the outcome was inactive. As to `COc1cc(/C=C/C(N)=O)cc(OC)c1OC`, the outcome was inactive. The same measure for `Cc1ccc(CCn2c3c(c4cc(Cl)ccc42)CN(C)CC3)cn1`: “inactive”; for `CCCCN(CCCC)C(C(N)=O)c1ccc(OC)cc1` (stereo not given): “inactive”.
